# From PubChem BioAssay
# PAFAH2 FP inh = PAFAH2 enzyme inhibitors, primary screen, biochemical, fluorescence polarization, human. recombinant PAFAH2, FP-rhodamine activity probe. 0.99% of 340,000 active. AID 492956, 2010. inhibition, % at 3.39 µM;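 active means inhibition above the mean over all tested compounds plus 3 SD, cut at about 30% in these data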;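 further: inhibitors block probe labeling of enzyme so polarization drops; 0% = enzyme with DMSO and 100% = wells lacking PAFAH2 protein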
# PAFAH1B3 inh = PAFAH1B3 enzyme inhibitors, primary screen, biochemical, fluorescence polarization, human | recombinant PAFAH1B3, FP-rhodamine probe | inhibition, % at 3.39 µM | 0.28% of 340,000 active | AID 492972, 2010;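 active means inhibition above the screen-wide average of all tested compounds plus 3 SD, cut at about 25% in these data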;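 further: 0% = enzyme with DMSO only and 100% = wells lacking PAFAH1B3 protein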
# Target sequence (Q15102 whole entry, looked up): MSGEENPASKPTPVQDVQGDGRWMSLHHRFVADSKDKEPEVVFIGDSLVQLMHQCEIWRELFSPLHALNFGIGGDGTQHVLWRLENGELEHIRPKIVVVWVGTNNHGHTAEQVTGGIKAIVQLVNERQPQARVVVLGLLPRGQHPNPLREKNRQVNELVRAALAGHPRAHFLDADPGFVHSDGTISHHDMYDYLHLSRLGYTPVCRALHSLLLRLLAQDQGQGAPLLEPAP
# DAGLB inh = DAGLB lipase inhibitors, primary screen, biochemical, fluorescence, HTS | inhibition, % at 5.17 µM | HEK293T DAGLB membrane lysate, EnzChek fluorogenic substrate | 0.059% of 340,000 active; in the data active means inhibition above about 34%;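 further: 0% = enzyme with vehicle and 100% = wells lacking enzyme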
# PAFAH1B2 inh = PAFAH1B2 enzyme inhibitors, primary screen, biochemical, fluorescence polarization, human; inhibition, % at 3.39 µM; recombinant PAFAH1B2, FP-rhodamine activity probe; 1.2% of 340,000 active;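 active means inhibition above the mean of all tested compounds plus 3 SD, cut at about 24% in these data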;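 further: 0% = enzyme with DMSO and 100% = wells lacking PAFAH1B2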
# Target sequence (P68402 whole entry, looked up): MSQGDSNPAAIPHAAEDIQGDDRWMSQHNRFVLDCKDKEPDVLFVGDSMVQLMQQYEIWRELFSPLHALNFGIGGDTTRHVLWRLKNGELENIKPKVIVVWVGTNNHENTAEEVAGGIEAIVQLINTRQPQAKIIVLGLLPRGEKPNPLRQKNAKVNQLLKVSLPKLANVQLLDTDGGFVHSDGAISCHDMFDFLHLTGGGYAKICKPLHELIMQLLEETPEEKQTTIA
# ATG4B inh = ATG4B protease inhibitors, primary screen, biochemical, fluorescence, uHTS; Cysteine protease ATG4B (Homo sapiens), Q9Y4P1; ATG4B cleavage of LC3-PLA2, NBD-HPC fluorescence, 1 h; inhibition, % at 8.33 µM; 0.51% of 340,000 active; AID 504462, 2011; in the data active means inhibition above about 40%
# pPAFAH FP inh = pPAFAH enzyme inhibitors, primary screen, biochemical, fluorescence polarization, human. recombinant pPAFAH, FP-rhodamine probe fluorescence polarization. inhibition, % at 3.39 µM. 1.5% of 330,000 active. AID 463082, 2010;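 active means inhibition above the mean inhibition across the screen plus 3 SD, cut at about 25% in these data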;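 further: inhibitors block binding of the rhodamine activity-based probe so polarization drops; 0% = enzyme with DMSO and 100% = wells lacking pPAFAH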
# PAFAH2 confirm = PAFAH2 enzyme inhibitors, confirmation, biochemical, fluorescence polarization, human; shares compounds with PAFAH2 FP inh; recombinant PAFAH2, FP-rhodamine activity probe; 65% of 2,300 active; inhibition, % at 3.39 µM;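 active means mean inhibition over three repeats above a set limit taken from the earlier primary screen, cut at about 30% in these data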;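 further: inhibitor blocks binding of rhodamine activity probe so polarization falls; 0% = enzyme with DMSO and 100% = wells lacking PAFAH2 protein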
# * marks the source's active call; other numbers are inactive results; . = no result shown. Rows were chosen to be rich in hits. Some 3% of all compounds tested hit in one or more screens of this group.
SMILES,PAFAH2 FP inh,PAFAH1B3 inh,DAGLB inh,PAFAH1B2 inh,ATG4B inh,pPAFAH FP inh,PAFAH2 confirm
Cc1ccc(C(=O)NCCSc2c(C)[nH]c3ccccc23)cc1[N+](=O)[O-],29.9*,5.9,-0.7,7.5,7.8,6.0,18.7
COc1ccc(NS(=O)(=O)c2ccc(OC)c(NC(=O)CNC(=O)c3ccc(OC)cc3)c2)cc1,-8.0,-1.0,-0.9,2.3,-21.4,18.0,.
Cc1ccc(NC(=O)COC(=O)c2cccc(S(=O)(=O)N3CCCCCC3)c2)cc1,.,.,-12.7,.,.,.,.
C=CCSc1nnc2c(n1)OC(c1cccnc1)Nc1ccccc1-2 (stereo not drawn),-0.1,4.5,4.1,0.2,-1.5,2.5,.
CC1=C(C(=O)N(C)C)CC(CC(=O)NC(c2ccccc2)c2ccccc2)C(=O)N1Cc1ccc(F)cc1 (stereo not drawn),.,.,-2.5,.,.,.,.
O=C(COC(=O)c1ccccc1C(=O)c1ccc(Cl)cc1)NCc1ccccc1,33.6*,5.5,-2.2,3.8,5.4,3.8,26.4
O=C(NC1CC1)C1CCN(S(=O)(=O)c2cc(Cl)ccc2Cl)CC1,7.6,12.0,-1.9,4.1,0.1,2.6,.
CCOc1ncccc1C(=O)OCC(=O)Nc1ccc(C)c(S(=O)(=O)N(C)C)c1,80.1*,-1.7,-2.0,1.1,-4.7,14.2,86.1*
C=CCn1c(C)cc(C(=O)COC(=O)/C=C/c2ccc(OC)cc2)c1C,62.3*,4.6,-2.5,3.7,-1.7,8.0,57.4*
Cc1ccc(S(=O)(=O)N2CCCCC2)cc1NC(=O)COC(=O)C1=COCCO1,49.7*,4.3,-1.0,4.9,-9.2,5.6,39.6*
COc1ccc(S(=O)(=O)Nc2cccc(N(C)S(C)(=O)=O)c2)cc1C,0.5,-4.3,-2.0,-0.3,-4.1,-2.7,.
O=C(COC(=O)c1ccc(N2CCOCC2)c([N+](=O)[O-])c1)Nc1ccc2c(c1)OCO2,-7.3,7.9,-1.9,5.5,1.6,21.4,.
COc1ccc2c(c1OC)C(=O)OC2,-0.1,-0.5,-5.7,1.0,-2.5,3.8,.
COc1ccc(CCN2CC(C(=O)OCC(=O)Nc3c(C)nn(-c4ccccc4)c3C)CC2=O)cc1OC (stereo not drawn),-0.6,5.5,1.5,-2.5,-7.4,2.7,.
CC(=O)N(C)c1ccc(N=Cc2cc3c(cc2[N+](=O)[O-])OCO3)cc1,6.4,2.7,-1.0,3.7,-1.7,6.9,.
CC1CN(C(=O)c2cc(S(=O)(=O)N(C)c3ccc(F)cc3)ccc2Cl)CC(C)O1 (stereo not drawn),-5.8,4.7,3.2,2.0,-1.6,-1.9,.
Cc1ccc(NC(=O)COC(=O)c2cccnc2Cl)cc1S(=O)(=O)N1CCOCC1,44.4*,-5.5,0.4,0.8,-3.5,4.0,38.1*
C[C@@H]1CN([C@@H](C)CO)C(=O)CCCn2nncc2CO[C@@H]1CN(C)S(=O)(=O)c1cccc(C#N)c1,.,.,0.4,.,.,.,.
O=C(COC(=O)c1ccc2ncsc2c1)NCc1ccc(F)cc1,51.3*,7.0,-0.1,2.7,6.1,-3.0,34.0*
Cc1nn(C)cc1/C=C1\SC(=S)NC1=O,-7.5,-0.7,0.5,0.6,2.3,-0.3,.
CC(NC(=O)COC(=O)c1ccccc1F)C1CC2CCC1C2 (stereo not drawn),75.9*,10.7,-0.6,19.0,-3.0,4.7,63.4*
O=C(O)c1ccccc1N/N=C/C1=C(N2CCOCC2)C(=C\c2ccccc2)/CC1,21.6,5.7,1.5,7.1,2.1,19.8,.
Cc1ccc(S(=O)(=O)/N=C2\C=C(NS(=O)(=O)c3ccccc3)C(=O)c3ccccc32)cc1,30.2*,2.5,15.4,2.9,-0.6,.,14.5
Cn1nnnc1SCC1=C(C(=O)O)N2C(=O)C(NC(=O)C3CC3c3ccccc3)C2SC1 (stereo not drawn),44.2*,-2.6,-0.1,6.7,-9.6,0.9,6.3
CC(=O)Nc1ccc(C(=O)OCC(=O)NCc2cccs2)cc1,71.8*,0.6,-3.1,-5.7,-12.9,1.2,38.2*
SMILES,PAFAH2 FP inh,PAFAH1B3 inh,DAGLB inh,PAFAH1B2 inh,ATG4B inh,pPAFAH FP inh,PAFAH2 confirm
COc1ccc(/C=C/C(=O)OCC(=O)Nc2ccc(C)cc2)cc1S(=O)(=O)N1CCOCC1,70.6*,-3.5,-1.7,-0.1,-3.4,0.7,73.0*
O=S(=O)(c1ccc(Cl)s1)N1CCCCC1,1.5,2.8,-1.6,10.9,-1.5,0.3,.
c1ccc(CNc2c3ccccc3nc3ccccc23)cc1,7.8,2.2,-0.9,3.9,-4.5,1.2,.
O=c1c2ccccc2oc2cc(OCc3cccc(F)c3)cc(O)c12,-4.7,7.0,2.1,1.4,7.0,.,.
CSc1ccc(/C=C/C(=O)OCC(=O)NCC2CCCO2)cc1 (stereo not drawn),38.7*,8.6,-1.5,3.1,-2.6,5.2,21.6
COc1cccc(OCC(=O)NCC2CCCO2)c1 (stereo not drawn),3.7,12.0,1.9,6.6,-5.7,3.5,.
Cc1ccc(NC(=O)COC(=O)CC2CC3CCC2C3)cc1S(=O)(=O)N1CCOCC1 (stereo not drawn),69.5*,2.8,-2.1,5.0,-14.9,11.3,65.0*
CCNC1=C(Cl)C(=O)c2ccccc2C1=O,-1.5,17.1,14.9,4.5,-7.5,4.3,.
CCN(CC(=O)NCc1cccs1)C(=O)c1ccc(-c2cccc(C(F)(F)F)c2)o1,4.3,1.6,-4.9,10.2,-9.3,16.7,.
C[C@@H]1CN([C@H](C)CO)C(=O)c2cc(NC(=O)Nc3ccc(C(F)(F)F)cc3)ccc2O[C@H]1CN(C)C(=O)Nc1ccc(F)cc1,-104.3,-65.8,-1.4,-32.4,-19.0,.,.
COc1cc(OC)c(NS(=O)(=O)c2cc(C(=O)OCC(=O)NCC3CCCO3)ccc2OC)cc1Cl (stereo not drawn),70.5*,14.0,-0.2,9.3,-16.4,-3.3,52.1*
O=c1[nH][nH]cc1C=Nc1ccccc1O,1.8,5.9,-4.9,3.7,5.9,3.2,.
COc1ccc(NC(=O)Nc2cccc3c2O[C@H](CN(C)C(=O)Nc2c(C)noc2C)[C@@H](C)CN([C@H](C)CO)C3=O)cc1,-3.0,3.2,0.8,3.7,-7.8,0.0,.
O=C(COC(=O)/C=C/c1cccs1)Nc1ccc(Cl)cc1F,52.0*,-1.0,-8.6,4.2,-3.3,5.0,58.0*
NC(=O)Nc1ccc(C(=O)OCC(=O)Nc2cccc(S(=O)(=O)NC3=NCCCCC3)c2)cc1,61.4*,8.4,0.9,2.6,-8.4,2.7,64.8*
CCN(CC)S(=O)(=O)c1ccc(/C=C/C(=O)OCC(=O)Nc2cccnc2Cl)cc1,67.2*,7.8,-2.2,-0.3,-6.4,5.9,55.2*
